Measured values reported in publication PMC7862700, “An all-to-all approach to the identification of sequence-specific readers for epigenetic DNA modifications on cytosine”.

Experiments:
Test in all cases: DAPPL (digital affinity profiling via proximity ligation, sequencing); 10 mM Tris-HCl pH 7.5, 50 mM NaCl, 1 mM DTT, 4% glycerol, room temperature, 30 min; GST-TFs on glutathione beads, 16-mer random dsDNA library, 0.1% formaldehyde crosslink after washing; high values mean tight binding
FLI1 = molecular target: T1, FLI1 (Homo sapiens, UniProt Q01543 1-452); details: protein: recombinant; tags: N-terminal GST; dsDNA, one strand shown
T1 sequence: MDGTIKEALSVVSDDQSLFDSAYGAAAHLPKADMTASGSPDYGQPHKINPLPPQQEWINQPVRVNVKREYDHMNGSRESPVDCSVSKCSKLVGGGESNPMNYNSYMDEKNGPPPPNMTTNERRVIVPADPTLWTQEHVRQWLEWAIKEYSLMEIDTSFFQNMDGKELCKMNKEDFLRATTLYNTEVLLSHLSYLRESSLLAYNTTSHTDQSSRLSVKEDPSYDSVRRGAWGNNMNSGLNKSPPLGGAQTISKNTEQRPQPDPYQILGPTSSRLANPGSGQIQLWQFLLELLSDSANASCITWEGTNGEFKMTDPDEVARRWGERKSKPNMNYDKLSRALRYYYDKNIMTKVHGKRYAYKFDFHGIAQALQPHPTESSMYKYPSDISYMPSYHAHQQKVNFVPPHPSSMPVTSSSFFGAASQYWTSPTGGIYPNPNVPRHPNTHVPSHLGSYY
In short: (§1)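 Pools of DNA-barcoded human transcription factors, expressed in yeast as GST fusions on glutathione beads and combined with a tag-only sample, were incubated with 200 nmole of a 16-mer random double-stranded DNA library. Incubation took 30 min at room temperature in Tris/NaCl/DTT/glycerol buffer and was followed by washing, 0.1% formaldehyde crosslinking, proximity ligation (BsaI/T4 ligase, 1 h, 37 °C), PCR amplification and sequencing on an Illumina NextSeq500. Binding signal is the ratio of a hexamer's read frequency for a factor to its frequency for the tag-only sample.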

ELK1 = molecular target: T2, ELK1 (Homo sapiens, UniProt P19419 1-428); details: protein: recombinant; tags: N-terminal GST; dsDNA, one strand shown
T2 sequence: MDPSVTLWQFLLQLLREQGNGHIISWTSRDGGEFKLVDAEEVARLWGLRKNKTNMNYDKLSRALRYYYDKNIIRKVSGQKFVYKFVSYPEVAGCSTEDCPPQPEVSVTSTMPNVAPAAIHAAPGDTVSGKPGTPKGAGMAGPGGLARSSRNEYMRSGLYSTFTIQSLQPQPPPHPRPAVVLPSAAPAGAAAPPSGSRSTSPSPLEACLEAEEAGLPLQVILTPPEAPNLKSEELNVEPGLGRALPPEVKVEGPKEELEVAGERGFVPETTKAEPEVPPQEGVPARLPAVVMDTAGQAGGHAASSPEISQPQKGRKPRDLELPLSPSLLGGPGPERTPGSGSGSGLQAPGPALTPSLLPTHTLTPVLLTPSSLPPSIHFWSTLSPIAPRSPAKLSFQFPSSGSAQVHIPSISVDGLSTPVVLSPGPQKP
In short: as §1

GABPA = molecular target: T3, GABPA (Homo sapiens, UniProt Q06546 1-454); details: protein: recombinant; tags: N-terminal GST; dsDNA, one strand shown
T3 sequence: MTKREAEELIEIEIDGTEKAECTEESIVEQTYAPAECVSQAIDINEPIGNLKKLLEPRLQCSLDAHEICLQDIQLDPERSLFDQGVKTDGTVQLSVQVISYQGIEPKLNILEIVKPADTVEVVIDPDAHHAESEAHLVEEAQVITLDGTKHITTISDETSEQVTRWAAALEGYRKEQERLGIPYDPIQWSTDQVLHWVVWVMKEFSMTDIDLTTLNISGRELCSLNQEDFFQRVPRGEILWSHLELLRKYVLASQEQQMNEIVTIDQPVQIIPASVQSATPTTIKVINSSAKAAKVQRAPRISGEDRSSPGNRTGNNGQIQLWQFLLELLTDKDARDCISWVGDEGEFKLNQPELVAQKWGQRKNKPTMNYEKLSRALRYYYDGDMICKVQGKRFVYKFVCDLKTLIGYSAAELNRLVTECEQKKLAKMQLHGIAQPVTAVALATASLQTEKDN
In short: as §1

ERG = molecular target: T4, ERG (Homo sapiens, UniProt P11308 1-479); details: protein: recombinant; tags: N-terminal GST; dsDNA, one strand shown
T4 sequence: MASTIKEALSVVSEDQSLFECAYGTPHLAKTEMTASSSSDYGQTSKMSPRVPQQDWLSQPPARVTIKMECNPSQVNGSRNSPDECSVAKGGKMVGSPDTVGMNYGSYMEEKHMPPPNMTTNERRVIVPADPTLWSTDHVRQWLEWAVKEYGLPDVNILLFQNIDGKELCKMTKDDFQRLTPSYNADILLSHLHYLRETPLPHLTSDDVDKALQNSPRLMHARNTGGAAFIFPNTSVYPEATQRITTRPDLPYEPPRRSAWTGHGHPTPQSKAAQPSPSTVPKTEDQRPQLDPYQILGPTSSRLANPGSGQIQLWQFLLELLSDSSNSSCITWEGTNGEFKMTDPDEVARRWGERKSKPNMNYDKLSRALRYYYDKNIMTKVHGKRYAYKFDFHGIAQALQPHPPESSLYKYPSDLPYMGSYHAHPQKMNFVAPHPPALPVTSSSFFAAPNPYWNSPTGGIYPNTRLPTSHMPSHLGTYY
In short: as §1

ELF1 = ELF1 (Homo sapiens, UniProt P32519 1-619); details: protein: recombinant; tags: N-terminal GST; dsDNA, one strand shown
Chain of ELF1 (P32519 whole entry): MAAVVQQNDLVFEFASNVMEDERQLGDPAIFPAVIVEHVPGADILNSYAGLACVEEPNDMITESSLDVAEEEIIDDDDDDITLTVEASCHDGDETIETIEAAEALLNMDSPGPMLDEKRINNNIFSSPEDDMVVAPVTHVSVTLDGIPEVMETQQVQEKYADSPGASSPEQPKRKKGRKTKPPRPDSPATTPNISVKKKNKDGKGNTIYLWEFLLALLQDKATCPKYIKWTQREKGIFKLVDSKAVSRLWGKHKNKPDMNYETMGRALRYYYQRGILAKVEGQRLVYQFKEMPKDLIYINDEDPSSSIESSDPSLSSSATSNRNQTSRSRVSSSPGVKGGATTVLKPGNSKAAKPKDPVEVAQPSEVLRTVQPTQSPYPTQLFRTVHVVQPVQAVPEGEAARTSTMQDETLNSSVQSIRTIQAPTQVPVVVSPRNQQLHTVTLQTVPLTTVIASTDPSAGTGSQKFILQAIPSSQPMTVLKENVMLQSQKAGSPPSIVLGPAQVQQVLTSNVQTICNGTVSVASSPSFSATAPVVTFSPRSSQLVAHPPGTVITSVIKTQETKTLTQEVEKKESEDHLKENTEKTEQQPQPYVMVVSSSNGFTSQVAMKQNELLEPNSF
In short: as §1

EHF = molecular target: T5, EHF (Homo sapiens, UniProt Q9NZC4 1-300); details: protein: recombinant; tags: N-terminal GST; dsDNA, one strand shown
T5 sequence: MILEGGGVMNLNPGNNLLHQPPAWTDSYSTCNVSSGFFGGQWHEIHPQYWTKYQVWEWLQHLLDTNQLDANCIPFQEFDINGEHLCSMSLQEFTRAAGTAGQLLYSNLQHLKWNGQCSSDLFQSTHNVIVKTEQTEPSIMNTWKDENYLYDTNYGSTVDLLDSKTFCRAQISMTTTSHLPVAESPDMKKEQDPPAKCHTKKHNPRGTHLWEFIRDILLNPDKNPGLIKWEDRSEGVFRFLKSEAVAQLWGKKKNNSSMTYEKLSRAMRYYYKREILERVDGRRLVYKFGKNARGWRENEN
In short: as §1

SPI1 = SPI1 (Homo sapiens, UniProt P17947 1-270); details: protein: recombinant; tags: N-terminal GST; dsDNA, one strand shown
In short: as §1

SPIB = SPIB (Homo sapiens, UniProt Q01892 1-262); details: protein: recombinant; tags: N-terminal GST; dsDNA, one strand shown
Chain of SPIB (Q01892 whole entry): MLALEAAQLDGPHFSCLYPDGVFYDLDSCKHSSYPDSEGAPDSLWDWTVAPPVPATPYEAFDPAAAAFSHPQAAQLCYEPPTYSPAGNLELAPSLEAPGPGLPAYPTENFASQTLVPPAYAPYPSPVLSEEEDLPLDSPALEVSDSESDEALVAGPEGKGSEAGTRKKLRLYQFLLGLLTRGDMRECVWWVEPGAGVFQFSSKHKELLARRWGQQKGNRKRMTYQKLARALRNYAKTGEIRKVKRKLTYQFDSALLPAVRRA
In short: as §1

ELK3 = molecular target: T6, ELK3 (Homo sapiens, UniProt P41970 1-407); details: protein: recombinant; tags: N-terminal GST; dsDNA, one strand shown
T6 sequence: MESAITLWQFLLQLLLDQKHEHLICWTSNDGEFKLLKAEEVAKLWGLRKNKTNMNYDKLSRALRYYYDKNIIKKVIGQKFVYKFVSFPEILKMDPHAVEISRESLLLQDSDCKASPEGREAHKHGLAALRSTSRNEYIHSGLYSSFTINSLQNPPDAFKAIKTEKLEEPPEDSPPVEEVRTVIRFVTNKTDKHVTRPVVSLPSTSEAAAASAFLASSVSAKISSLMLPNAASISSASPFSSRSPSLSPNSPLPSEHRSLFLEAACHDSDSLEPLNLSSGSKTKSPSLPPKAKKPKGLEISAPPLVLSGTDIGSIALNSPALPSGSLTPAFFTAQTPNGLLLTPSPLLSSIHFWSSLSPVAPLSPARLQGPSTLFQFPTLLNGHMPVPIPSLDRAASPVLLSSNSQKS
In short: as §1

FEV = molecular target: T7, FEV (Homo sapiens, UniProt Q99581 1-238); details: protein: recombinant; tags: N-terminal GST; dsDNA, one strand shown
T7 sequence: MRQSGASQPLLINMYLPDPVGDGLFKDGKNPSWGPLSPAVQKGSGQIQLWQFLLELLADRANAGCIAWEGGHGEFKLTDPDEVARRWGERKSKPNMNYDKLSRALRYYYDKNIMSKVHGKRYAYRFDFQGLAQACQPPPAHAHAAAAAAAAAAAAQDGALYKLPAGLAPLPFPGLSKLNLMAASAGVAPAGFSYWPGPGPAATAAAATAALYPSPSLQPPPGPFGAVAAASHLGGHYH
In short: as §1

ETV5 = ETV5 (Homo sapiens, UniProt P41161 1-510); details: protein: recombinant; tags: N-terminal GST; dsDNA, one strand shown
Chain of ETV5 (P41161 whole entry): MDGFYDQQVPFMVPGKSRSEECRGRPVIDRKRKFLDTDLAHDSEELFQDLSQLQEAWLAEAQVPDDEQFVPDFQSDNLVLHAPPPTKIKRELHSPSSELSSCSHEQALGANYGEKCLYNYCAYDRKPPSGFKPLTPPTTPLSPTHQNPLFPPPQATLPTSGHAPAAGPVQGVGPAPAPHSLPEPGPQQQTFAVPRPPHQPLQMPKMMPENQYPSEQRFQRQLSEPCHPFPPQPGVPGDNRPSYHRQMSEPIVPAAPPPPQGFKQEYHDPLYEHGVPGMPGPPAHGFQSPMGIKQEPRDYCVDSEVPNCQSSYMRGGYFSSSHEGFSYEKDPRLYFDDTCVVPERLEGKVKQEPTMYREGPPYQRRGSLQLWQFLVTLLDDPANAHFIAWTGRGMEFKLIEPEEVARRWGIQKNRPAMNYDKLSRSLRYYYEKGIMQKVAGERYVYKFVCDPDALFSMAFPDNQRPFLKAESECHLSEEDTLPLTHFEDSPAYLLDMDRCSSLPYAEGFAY
In short: as §1

HSF1 = HSF1 (Homo sapiens, UniProt Q00613 1-529); details: protein: recombinant; tags: N-terminal GST; chain copies: 3; dsDNA, one strand shown
Chain of HSF1 (Q00613 whole entry): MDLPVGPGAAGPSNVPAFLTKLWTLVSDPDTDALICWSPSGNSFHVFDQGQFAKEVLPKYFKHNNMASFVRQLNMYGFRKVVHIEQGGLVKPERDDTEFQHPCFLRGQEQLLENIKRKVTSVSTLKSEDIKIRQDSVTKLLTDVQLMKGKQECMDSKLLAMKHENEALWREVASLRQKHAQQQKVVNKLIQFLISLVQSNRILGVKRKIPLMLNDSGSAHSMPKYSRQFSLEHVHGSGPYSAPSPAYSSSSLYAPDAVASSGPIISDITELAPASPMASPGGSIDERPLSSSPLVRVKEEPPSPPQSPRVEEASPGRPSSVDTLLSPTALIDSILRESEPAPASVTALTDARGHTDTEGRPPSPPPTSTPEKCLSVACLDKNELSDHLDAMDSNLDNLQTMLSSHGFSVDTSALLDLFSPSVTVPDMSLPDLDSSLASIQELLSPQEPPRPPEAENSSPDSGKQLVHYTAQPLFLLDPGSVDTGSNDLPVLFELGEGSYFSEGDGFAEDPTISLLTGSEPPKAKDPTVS
In short: as §1

SPIC = molecular target: T8, SPIC (Homo sapiens, UniProt Q8N5J4 1-248); details: protein: recombinant; tags: N-terminal GST; dsDNA, one strand shown
T8 sequence: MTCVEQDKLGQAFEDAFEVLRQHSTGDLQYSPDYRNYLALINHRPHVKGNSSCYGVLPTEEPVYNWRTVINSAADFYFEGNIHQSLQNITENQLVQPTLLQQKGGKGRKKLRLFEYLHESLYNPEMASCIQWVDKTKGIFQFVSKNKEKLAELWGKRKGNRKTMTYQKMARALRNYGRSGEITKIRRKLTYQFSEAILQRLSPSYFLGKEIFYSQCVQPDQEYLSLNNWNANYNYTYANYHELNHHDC
In short: as §1

ELF4 = ELF4 (Homo sapiens, UniProt Q99607 1-663); details: protein: recombinant; tags: N-terminal GST; dsDNA, one strand shown
Chain of ELF4 (Q99607 whole entry): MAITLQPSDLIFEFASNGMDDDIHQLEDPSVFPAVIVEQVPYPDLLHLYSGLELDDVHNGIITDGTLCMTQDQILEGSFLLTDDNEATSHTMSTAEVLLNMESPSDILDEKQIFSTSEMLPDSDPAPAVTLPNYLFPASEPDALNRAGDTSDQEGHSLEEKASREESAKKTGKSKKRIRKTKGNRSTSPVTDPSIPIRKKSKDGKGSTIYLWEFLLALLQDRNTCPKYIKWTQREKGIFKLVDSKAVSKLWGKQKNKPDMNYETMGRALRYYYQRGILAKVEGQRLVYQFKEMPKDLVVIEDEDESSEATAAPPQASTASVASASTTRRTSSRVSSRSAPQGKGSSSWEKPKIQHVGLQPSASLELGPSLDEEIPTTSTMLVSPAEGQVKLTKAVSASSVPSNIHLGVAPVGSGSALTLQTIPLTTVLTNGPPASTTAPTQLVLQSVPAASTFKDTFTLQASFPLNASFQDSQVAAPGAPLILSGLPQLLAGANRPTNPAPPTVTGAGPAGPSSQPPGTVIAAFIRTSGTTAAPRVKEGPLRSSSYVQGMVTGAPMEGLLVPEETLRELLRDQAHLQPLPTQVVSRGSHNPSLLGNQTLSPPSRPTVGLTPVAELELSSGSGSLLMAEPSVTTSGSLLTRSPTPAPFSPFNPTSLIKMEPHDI
In short: as §1

ELK4 = molecular target: T9, ELK4 (Homo sapiens, UniProt P28324-2 1-405); details: protein: recombinant; tags: N-terminal GST; dsDNA, one strand shown
T9 sequence: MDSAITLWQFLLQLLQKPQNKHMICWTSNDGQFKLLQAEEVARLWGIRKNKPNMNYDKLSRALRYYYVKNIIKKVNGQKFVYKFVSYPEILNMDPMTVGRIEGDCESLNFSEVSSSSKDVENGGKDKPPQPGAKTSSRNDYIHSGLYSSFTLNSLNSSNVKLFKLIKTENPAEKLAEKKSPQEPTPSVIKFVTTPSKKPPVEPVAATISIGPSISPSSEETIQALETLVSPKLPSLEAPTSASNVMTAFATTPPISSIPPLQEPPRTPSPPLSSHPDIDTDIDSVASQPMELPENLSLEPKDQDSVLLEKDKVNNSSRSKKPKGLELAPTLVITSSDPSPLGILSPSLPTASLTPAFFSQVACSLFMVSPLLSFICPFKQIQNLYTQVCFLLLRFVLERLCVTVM
In short: as §1

ETV2 = molecular target: T10, ETV2 (Homo sapiens, UniProt O00321 1-342); details: protein: recombinant; tags: N-terminal GST; dsDNA, one strand shown
T10 sequence: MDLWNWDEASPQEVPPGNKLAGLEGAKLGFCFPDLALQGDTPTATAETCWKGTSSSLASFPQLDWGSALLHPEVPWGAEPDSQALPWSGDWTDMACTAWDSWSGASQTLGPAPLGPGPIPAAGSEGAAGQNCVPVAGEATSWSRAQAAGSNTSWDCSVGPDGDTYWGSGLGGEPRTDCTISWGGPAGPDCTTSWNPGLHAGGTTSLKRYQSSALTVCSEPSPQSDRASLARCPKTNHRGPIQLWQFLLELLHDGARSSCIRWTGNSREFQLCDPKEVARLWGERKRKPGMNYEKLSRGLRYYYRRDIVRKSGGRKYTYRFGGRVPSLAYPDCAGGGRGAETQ
In short: as §1

ELF3 = molecular target: T11, ELF3 (Homo sapiens, UniProt P78545 1-371); details: protein: recombinant; tags: N-terminal GST; dsDNA, one strand shown
T11 sequence: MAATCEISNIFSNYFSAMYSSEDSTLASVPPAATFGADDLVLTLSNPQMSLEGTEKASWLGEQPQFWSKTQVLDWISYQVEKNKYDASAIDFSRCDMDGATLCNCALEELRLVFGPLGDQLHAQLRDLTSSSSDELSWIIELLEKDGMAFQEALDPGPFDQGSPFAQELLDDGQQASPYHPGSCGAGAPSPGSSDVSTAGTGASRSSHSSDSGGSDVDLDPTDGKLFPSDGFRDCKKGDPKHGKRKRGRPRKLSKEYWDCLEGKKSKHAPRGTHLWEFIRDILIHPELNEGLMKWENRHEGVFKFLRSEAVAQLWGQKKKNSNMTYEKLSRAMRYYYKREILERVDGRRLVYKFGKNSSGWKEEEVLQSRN
In short: as §1

CRX = CRX (Homo sapiens, UniProt O43186 1-299); details: protein: recombinant; tags: N-terminal GST; dsDNA, one strand shown
Chain of CRX (O43186 whole entry): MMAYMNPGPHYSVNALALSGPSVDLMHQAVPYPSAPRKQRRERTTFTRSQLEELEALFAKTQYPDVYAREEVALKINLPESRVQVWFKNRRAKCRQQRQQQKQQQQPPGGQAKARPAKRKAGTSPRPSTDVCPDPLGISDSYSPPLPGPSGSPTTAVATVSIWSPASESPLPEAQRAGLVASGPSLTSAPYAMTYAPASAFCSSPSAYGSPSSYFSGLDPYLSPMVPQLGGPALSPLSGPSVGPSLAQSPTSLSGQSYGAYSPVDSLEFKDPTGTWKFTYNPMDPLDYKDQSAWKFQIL
In short: as §1

ETV1 = ETV1 (Homo sapiens, UniProt P50549 1-477); details: protein: recombinant; tags: N-terminal GST; dsDNA, one strand shown
Chain of ETV1 (P50549 whole entry): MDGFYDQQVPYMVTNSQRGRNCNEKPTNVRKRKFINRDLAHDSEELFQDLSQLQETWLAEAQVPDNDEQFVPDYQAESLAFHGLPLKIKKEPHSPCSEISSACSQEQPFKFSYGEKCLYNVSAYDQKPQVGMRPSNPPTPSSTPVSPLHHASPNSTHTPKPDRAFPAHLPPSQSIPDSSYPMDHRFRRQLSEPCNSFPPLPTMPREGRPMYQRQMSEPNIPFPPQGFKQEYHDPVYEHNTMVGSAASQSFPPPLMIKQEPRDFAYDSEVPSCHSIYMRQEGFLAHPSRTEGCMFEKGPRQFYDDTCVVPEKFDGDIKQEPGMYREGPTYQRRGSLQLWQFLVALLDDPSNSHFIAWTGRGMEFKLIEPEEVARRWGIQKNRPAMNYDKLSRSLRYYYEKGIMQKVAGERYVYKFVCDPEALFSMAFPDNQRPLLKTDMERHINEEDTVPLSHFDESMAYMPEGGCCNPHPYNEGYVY
In short: as §1

With CTAAAT the binding signal (FLI1) was 1.34 fold enrichment (6-mer frequency, TF over GST control), the binding signal (ELK1) was 1.36 fold enrichment (6-mer frequency, TF over GST control) and the binding signal (GABPA) was 1.31 fold enrichment (6-mer frequency, TF over GST control). For the same sequence, the binding signal (ERG) was 1.34 fold enrichment (6-mer frequency, TF over GST control), the binding signal (ELF1) was 1.3 fold enrichment (6-mer frequency, TF over GST control) and the binding signal (EHF) was 1.34 fold enrichment (6-mer frequency, TF over GST control). For the same sequence, the binding signal (SPI1) was 1.37 fold enrichment (6-mer frequency, TF over GST control), the binding signal (SPIB) was 1.38 fold enrichment (6-mer frequency, TF over GST control) and the binding signal (ELK3) was 1.37 fold enrichment (6-mer frequency, TF over GST control). The binding signal (FEV) was 1.3 fold enrichment (6-mer frequency, TF over GST control), the binding signal (ETV5) was 1.42 fold enrichment (6-mer frequency, TF over GST control) and the binding signal (HSF1) was 1.59 fold enrichment (6-mer frequency, TF over GST control). For the same sequence, the binding signal (SPIC) was 1.38 fold enrichment (6-mer frequency, TF over GST control), the binding signal (ELF4) was 1.36 fold enrichment (6-mer frequency, TF over GST control) and the binding signal (ELK4) was 1.42 fold enrichment (6-mer frequency, TF over GST control). For the same sequence, the binding signal (ETV2) was 1.33 fold enrichment (6-mer frequency, TF over GST control), the binding signal (ELF3) was 1.46 fold enrichment (6-mer frequency, TF over GST control) and the binding signal (CRX) was 1.9 fold enrichment (6-mer frequency, TF over GST control). For the same sequence, the binding signal (ETV1) was 1.42 fold enrichment (6-mer frequency, TF over GST control).
